Targets with the largest changes are over-represented here; the source holds about 21,000 in all.
Compound: CC1Cc2ccccc2N1C(=O)C1CCCN(C1)C(=O)CCl (mixture of isomers) [TRIM25 ligand 11 (diastereomer mixture)]
Assay: probe-labelled cysteine peptide fold change vs DMSO (competition) (log2 fold change); higher = less target engagement (more negative = stronger competition)
Conditions: THP-1, incubation time: 4 h
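Note: competitive chemoproteomic profiling in live THP-1 cells with an iodoacetamide desthiobiotin (IA-DTB) probe, comparing probe-labelled peptide intensities in compound-treated cells against DMSO-treated controls.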

| Target | probe-labelled cysteine peptide fold change (10 µM) | probe-labelled cysteine peptide fold change (50 µM) |
| --- | --- | --- |
| MORC3_Q14149_744_ETCHQSTETDAVFLLESINGK (UniProt Q14149) | 0.143 | -0.605 |
| NADK2_Q4G0N4_311_SSGLNLCTGTGSK (UniProt Q4G0N4) | -0.0288 | -0.0319 |
| NAPA_P54920_103_KADPQEAINCLMR (UniProt P54920) | 0.0661 | 0.0556 |
| NANS_Q9NR45_19_WVGGQHPCFIIAEIGQNHQGDLDVAK (UniProt Q9NR45) | 0.0689 | 0.0782 |
| MDN1_Q9NU22_1400_TTICQVFAALANQK (UniProt Q9NU22) | 0.156 | 0.0599 |
| LUC7L3_O95232_58_SDLGPCEK (UniProt O95232) | -0.0397 | -0.155 |
| MKI67_P46013_773_EQPQLTSTCHIAISNSENLLGK (UniProt P46013) | 0.234 | -0.0412 |
| MYO1G_B0I1T2_618_LDENHCR (UniProt B0I1T2) | 0.054 | 0.247 |
| NAA10_P41227_17+21_NARPEDLMNMQHCNLLCLPENYQMK (UniProt P41227) | -0.0777 | -0.156 |
| METTL5_Q9NRN9_107+110_NAEEFELTNIDMVQCDVCLLSNR (UniProt Q9NRN9) | -0.067 | -0.00432 |
| NAE1_Q13564_384_LLCSNSAFLR (UniProt Q13564) | -0.025 | -0.00331 |
| MVP_Q14764_515_ALCLLLGPDFFTDVITIETADHAR (UniProt Q14764) | 0.505 | 0.893 |
| MTPAP_Q9NVV4_324_FSHQASGFQCDLTTNNR (UniProt Q9NVV4) | 0.592 | 0.896 |
| NAXD_Q8IW45_261_GERDILSNGQQVLVCSQEGSSR (UniProt Q8IW45) | 0.0581 | 0.131 |
| MYH9_P35579_671_CIIPNHEKK (UniProt P35579) | -0.608 | -0.373 |
| MAVS_Q7Z434_33_NFSNFCNVDVVEILPYLPCLTAR (UniProt Q7Z434) | 0.142 | 0.343 |
| MCU_Q8NE86_97_CQFTLKPISDSVGVFLR (UniProt Q8NE86) | -0.212 | -0.196 |
| NAA25_Q14CX7_339_SQGCNDEYK (UniProt Q14CX7) | 0.0881 | -0.0602 |
| NBEAL2_Q6ZNJ1_2335_ALEGIISNFGQTPCQLLK (UniProt Q6ZNJ1) | 0.0509 | -0.034 |
| MRPS34_P82930_93_SWLWQHDEPCYWR (UniProt P82930) | 0.0173 | 0.142 |
| MYO9B_Q13459_1169_HIQSCK (UniProt Q13459) | -0.0237 | -0.105 |
| MACF1_Q9UPN3_3619_QQNTCHQQLEDLCSWVGQAER (UniProt Q9UPN3) | -0.474 | 0.118 |

| Target | probe-labelled cysteine peptide fold change (10 µM) | probe-labelled cysteine peptide fold change (50 µM) |
| --- | --- | --- |
| MAP4K1_Q92918_334+335_SSSLGIPDADCCR (UniProt Q92918) | -0.0222 | -0.126 |
| MAN2C1_Q9NTJ4_871_WMDLSEHGFGLALLNDCK (UniProt Q9NTJ4) | 0.38 | 0.327 |
| MCM3AP_O60318_439_SESTDSLGGLSPSEVTAIQCK (UniProt O60318) | -0.0427 | -0.262 |
| MACF1_Q9UPN3_5309_DCDVQGLEHDMEEINAR (UniProt Q9UPN3) | 0.136 | -0.0387 |
| MDN1_Q9NU22_1394_ALEFGEPVLLVGDTGCGK (UniProt Q9NU22) | -0.0161 | 0.145 |
| LYAR_Q9NX58_30_NCECLSCIDCGK (UniProt Q9NX58) | -0.0598 | -0.0603 |
| MRM3_Q9HC36_309_ASDHGWVCDQR (UniProt Q9HC36) | 0.135 | -0.1 |
| MICALL1_Q8N3F8_194_CSSTLLPGAYENGPEEGTFVCAEHCAR (UniProt Q8N3F8) | 0.154 | -0.0569 |
| NBAS_A2RRP1_1634_QLHCYNER (UniProt A2RRP1) | 0.000992 | -0.0554 |
| MIF_P14174_81_LLCGLLAER (UniProt P14174) | -0.156 | -0.117 |
| MYH9_P35579_896_LQLQEQLQAETELCAEAEELRAR (UniProt P35579) | -0.566 | -0.0747 |
| MYCBP2_O75592_3786_NITINCVK (UniProt O75592) | -0.237 | 0.117 |
| METTL13_Q8N6R0_226_FRPVPGSALQIFELCAQEQR (UniProt Q8N6R0) | 0.025 | -0.292 |
| MCM2_P49736_624_CTVIAAANPIGGR (UniProt P49736) | 0.0682 | 0.0292 |
| MFSD2A_Q8NA29_44_KQQLSVCNK (UniProt Q8NA29) | -0.207 | -0.294 |
| MELTF_P08582_603_SEDYELLCPNGAR (UniProt P08582) | 0.0149 | 0.0229 |
| MAP4K2_Q12851_302_ASDPHLGTPSPEDCELETYDMFPDTIHSR (UniProt Q12851) | -0.0289 | -0.161 |
| MECP2_P51608_429_GGSLESDGCPKEPAK (UniProt P51608) | -0.274 | -0.613 |
| NACC1_Q96RE7_178_VKTEQQESDSVQCMPVAK (UniProt Q96RE7) | -0.28 | -0.426 |
| MOV10_Q9HCE1_172_NGGTQSVTLTHLFPLCR (UniProt Q9HCE1) | 0.234 | 0.148 |
| MTREX_P42285_983_LEIDEETYLSSFKPHLMDVVYTWATGATFAHICK (UniProt P42285) | 0.115 | -0.0469 |

Source: the supplement of paper PMC12067093, “Discovery and optimisation of a covalent ligand for TRIM25 and its application to targeted protein ubiquitination” (Chemical Science, 2025)
